Source: PubChem BioAssay AID1159580 (chemical genetic matrix, 2015)
Hit rate of the full screen: of about 5,500 compounds, about 2,000 (36%) were called active. Not shown: some 18% with an inconclusive outcome. Cut-off read from the data, not from the text of the source: active = normalized growth mostly below about 0.91 (no sharp cut-off); inconclusive = no clear call, values can overlap the other calls; inactive = mostly above about 0.92. The list shows a part of the results.

Test: chemical genetic growth profiling, strain panel (AID 1159580);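 note: tested at 20 µM; growth read once vehicle control cultures reached saturation at 30 °C; 1 = growth at the plate median or of vehicle wells; lower values mean less growth of the strain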
Details: S. cerevisiae deletion strains, growth OD

Measured: normalized growth

CCOP(=S)(OCC)SCn1c(=O)oc2cc(Cl)ccc21
inactive: locus YAL013W, strain DEP1, active compounds read low 1 | locus YAL021C, strain ccr4, active compounds read low 0.957 | locus YAL026C, strain drs2, active compounds read low 0.972 | locus YAL030W, strain snc1, active compounds read low 0.947 | locus YBL061C, strain skt5, active compounds read low 0.949 | locus YBR021W, strain FUR4, active compounds read low 0.998 | locus YBR023C, strain chs3, active compounds read low 0.946 | locus YBR171W, strain sec66, active compounds read low 0.922 | locus YBR229C, strain ROT2, active compounds read low 0.997 | locus YBR231C, strain swc5, active compounds read low 0.956 | locus YBR279W, strain paf1, active compounds read low 0.977 | locus YCL011C, strain gbp2, active compounds read low 0.961 | locus YCL016C, strain dcc1, active compounds read low 0.955 | locus YCL029C, strain bik1, active compounds read low 0.985 | locus YCL061C, strain MRC1, active compounds read low 0.956 | locus YCL069W, strain vba3, active compounds read low 0.968 | locus YCR088W, strain abp1, active compounds read low 0.961 | locus YDL005C, strain med2, active compounds read low 0.968 | locus YDL035C, strain GPR1, active compounds read low 0.987 | locus YDL040C, strain nat1, active compounds read low 0.961 | locus YDL074C, strain BRE1, active compounds read low 0.928 | locus YDL101C, strain DUN1, active compounds read low 1.01 | locus YDL134C, strain PPH21, active compounds read low 0.991 | locus YDL185W, strain tfp1, active compounds read low 1 | locus YDL192W, strain arf1, active compounds read low 0.989 | locus YDR001C, strain nth1, active compounds read low 0.96 | locus YDR069C, strain doa4, active compounds read low 0.956 | locus YDR101C, strain arx1, active compounds read low 0.992 | locus YDR150W, strain NUM1, active compounds read low 0.995 | locus YDR159W, strain sac3, active compounds read low 0.97 | locus YDR162C, strain NBP2, active compounds read low 0.987 | locus YDR195W, strain ref2 1.04 | locus YDR297W, strain sur2, active compounds read low 0.943 | locus YDR318W, strain mcm21, active compounds read low 0.993 | locus YDR334W, strain swr1, active compounds read low 0.965 | locus YDR335W, strain msn5, active compounds read low 0.974 | locus YDR388W, active compounds read low 0.994 | locus YDR392W, strain spt3, active compounds read low 0.872 | locus YDR502C, strain sam2, active compounds read low 0.986 | locus YEL003W, strain gim4, active compounds read low 0.961 | locus YEL037C, strain rad23, active compounds read low 0.975 | locus YEL061C, strain CIN8 (second series), active compounds read low 0.96 | locus YEL061C, strain CIN8, active compounds read low 0.99 | locus YER015W, strain faa2, active compounds read low 0.967 | locus YER016W, strain bim1, active compounds read low 0.958 | locus YER110C, active compounds read low 0.993 | locus YER111C, strain swi4, active compounds read low 0.965 | locus YER155C, strain BEM2 (second series), active compounds read low 0.952 | locus YER155C, strain BEM2, active compounds read low 0.993 | locus YER167W, strain BCK2, active compounds read low 1 | locus YFR010W, strain ubp6, active compounds read low 0.979 | locus YGL078C, strain dbp3, active compounds read low 0.984 | locus YGL086W, strain mad1, active compounds read low 0.986 | locus YGL167C, strain pmr1, active compounds read low 0.921 | locus YGL173C, strain kem1, active compounds read low 0.943 | locus YGL227W, strain vid30, active compounds read low 0.963 | locus YGL240W, strain doc1, active compounds read low 0.935 | locus YGL248W, strain PDE1, active compounds read low 0.985 | locus YGL253W, strain hxk2, active compounds read low 0.961 | locus YGR078C, strain PAC10, active compounds read low 0.994 | locus YGR135W, strain pre9, active compounds read low 0.977 | locus YGR229C, strain SMI1, active compounds read low 1.01 | locus YGR252W, strain gcn5, active compounds read low 0.987 | locus YHR013C, strain ard1, active compounds read low 1.01 | locus YHR027C, strain rpn1, active compounds read low 0.959 | locus YHR030C, strain SLT2, active compounds read low 0.984 | locus YHR079C, strain IRE1 (second series), active compounds read low 0.996 | locus YHR094C, strain hxt1, active compounds read low 0.994 | locus YHR129C, strain ARP1, active compounds read low 0.986 | locus YHR142W, strain chs7, active compounds read low 0.954 | locus YHR200W, strain rpn10, active compounds read low 0.99 | locus YIL066C, strain RNR3, active compounds read low 1.01 | locus YIL073C, strain SPO22, active compounds read low 1.06 | locus YIL125W, strain kgd1, active compounds read low 0.984 | locus YIR030C, strain dcg1, active compounds read low 0.989 | locus YJL092W, strain hpr5, active compounds read low 0.965 | locus YJL095W, strain BCK1 (second series), active compounds read low 0.941 | locus YJL095W, strain BCK1, active compounds read low 0.975 | locus YJL115W, strain asf1, active compounds read low 0.969 | locus YJL129C, strain trk1, active compounds read low 0.907 | locus YJL134W, strain LCB3, active compounds read low 0.994 | locus YJL154C, strain vps35, active compounds read low 0.972 | locus YJL164C, strain tpk1, active compounds read low 0.943 | locus YJL166W, strain qcr8, active compounds read low 0.942 | locus YJL168C, strain set2, active compounds read low 0.991 | locus YJL187C, strain SWE1 (second series), active compounds read low 1 | locus YJL187C, strain SWE1, active compounds read low 0.95
active: locus YBR009C, strain hhf1, active compounds read low 1.35 [resistant] | locus YDR137W, strain rgp1, active compounds read low 0.81
